Hits are enriched below; roughly 27% of the tested compounds scored in any of these assays.
CYP2C9 activ – human CYP2C9 activators, primary screen, biochemical, luminescence | recombinant CYP2C9, luciferin-H conversion; hits give high values; factor 1 = untreated enzyme, 0 = blocked | activation factor at 5 µM | actives 1.4% (n = 96,000);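 active = activation factor of 2 or more for CYP2C9 at a 5 µM dose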;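 note: 0 = sulfaphenazole-blocked wells and 1 = vehicle-only wells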
CYP2C19 act – human CYP2C19 activators, primary screen, biochemical, luminescence; Cytochrome P450 2C19 (Homo sapiens), P33261; 96,000 tested, under 10 active; recombinant CYP2C19, luciferin-H EGE luminescence; hits give high values; 0 = fully inhibited enzyme, 1 = untreated enzyme; activation factor at 5 µM;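 active = activation factor of at least 2 at 5 µM in the primary screen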;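 note: 0 = wells with 2.5 mM tranylcypromine and 1 = vehicle-only wells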
Target sequence (P33261 whole entry, looked up): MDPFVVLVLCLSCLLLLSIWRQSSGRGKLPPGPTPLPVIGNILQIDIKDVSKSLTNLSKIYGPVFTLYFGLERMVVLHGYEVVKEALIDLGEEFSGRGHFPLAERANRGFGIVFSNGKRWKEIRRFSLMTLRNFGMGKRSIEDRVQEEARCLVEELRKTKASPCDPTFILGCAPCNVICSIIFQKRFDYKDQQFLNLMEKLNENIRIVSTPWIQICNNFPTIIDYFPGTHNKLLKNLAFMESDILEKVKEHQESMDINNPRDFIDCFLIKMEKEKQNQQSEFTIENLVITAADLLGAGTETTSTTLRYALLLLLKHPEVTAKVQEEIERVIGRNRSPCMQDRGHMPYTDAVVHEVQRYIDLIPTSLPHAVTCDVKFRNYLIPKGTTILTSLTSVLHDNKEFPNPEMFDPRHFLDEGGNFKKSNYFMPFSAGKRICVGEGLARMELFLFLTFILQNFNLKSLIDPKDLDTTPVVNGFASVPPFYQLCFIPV
Cav32 inh – Cav3.2 calcium influx blockers – cell-based, Fluo-4 calcium fluorescence, FDSS, MLSMR library, primary screen; actives 4% (n = 100,000); B-score at 10 µM; Cav3.2-expressing cells; hits give low values; Voltage-dependent T-type calcium channel subunit alpha-1H (Homo sapiens), O95180;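 active = single-dose well whose peak fluorescence ratio is a statistical outlier from its plate by either plate-standardised score or position-corrected B-score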
CYP2C9 inhib – blockers of cytochrome P450 2C9 activity – biochemical, luminescence, ADME assay, primary screen | actives 20% (n = 96,000) | inhibition, % at 5 µM | P11712 | CYP2C9 Supersomes, luciferin-H conversion;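 active = blocking of liver enzyme CYP2C9 beyond about 50% at 5 µM, limit read from the data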
CYP2C19 inhib – blockers of cytochrome P450 2C19 activity – biochemical, luminescence, ADME assay, primary screen; P33261; CYP2C19 Supersomes, luciferin-H EGE luminescence, 30 min; inhibition, % at 5 µM; actives 21% (n = 96,000);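 active = CYP2C19 inhibition above a set limit at 5 µM in the primary screen, cut at about 50% in these data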;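 note: plate controls were negative control wells for no effect and 2.5 mM tranylcypromine positive control for full effect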
* marks the source's active call; other numbers are inactive results.

What do the screens show for `Cc1cc(O)c(C(C)C)cc1NS(=O)(=O)c1ccccc1`?
CYP2C9 activ: 0.6; CYP2C19 act: 0.1; Cav32 inh: -2.3; CYP2C9 inhib: 42; CYP2C19 inhib: 86*

How did CCc1ccc(NC(=O)c2onc(C)c2Cl)cc1 do in these assays?
CYP2C9 activ: 1; CYP2C19 act: 1.1; Cav32 inh: -0.7; CYP2C9 inhib: 4; CYP2C19 inhib: -6

What do the screens show for `CCN1C(=O)/C(=C/N(C(C)=O)c2ccccc2)N(c2ccccc2)C1=S`?
CYP2C9 activ: 0; CYP2C19 act: 0.4; Cav32 inh: -2.1; CYP2C9 inhib: 95*; CYP2C19 inhib: 63*

What do the screens show for `C1CN(c2nc3nonc3n3nnnc23)CCO1`?
CYP2C9 activ: 0.7; CYP2C19 act: 0.8; Cav32 inh: 0.064; CYP2C9 inhib: 28; CYP2C19 inhib: 18

How did COc1cc(CCC(=O)N2CCN(S(=O)(=O)c3ccc(C)c(C)c3)CC2)cc(OC)c1OC do in these assays?
CYP2C9 activ: 0.6; CYP2C19 act: 0.4; Cav32 inh: 0.6; CYP2C9 inhib: 45; CYP2C19 inhib: 56*

How did O=C(NCc1ccc2c(c1)OCO2)c1cccc(F)c1 do in these assays?
CYP2C9 activ: 0.3; CYP2C19 act: 0; Cav32 inh: -0.15; CYP2C9 inhib: 66*; CYP2C19 inhib: 99*

What do the screens show for `COC(=O)Nc1c(C)nn(Cc2ccccc2C)c1C`?
CYP2C9 activ: 1; CYP2C19 act: 0.4; Cav32 inh: -0.13; CYP2C9 inhib: -3; CYP2C19 inhib: 58*

What do the screens show for `COc1cccc(Cn2nnc(C(=O)Nc3ccc(C)cc3)c2N)c1`?
CYP2C9 activ: 2.1*; CYP2C19 act: 0.8; Cav32 inh: -0.68; CYP2C9 inhib: -108; CYP2C19 inhib: 25

Results for CC(=O)N1CCC(Nc2ccc(C)cc2)CC1 ?
CYP2C9 activ: 0.5; CYP2C19 act: 0.9; Cav32 inh: -0.81; CYP2C9 inhib: 54*; CYP2C19 inhib: 6

Results for CC(C)Cc1nc2oc3c(N4CCN(C)CC4)ncnc3c2c2c1CCCC2 ?
CYP2C9 activ: 0.9; CYP2C19 act: 1; Cav32 inh: -0.3; CYP2C9 inhib: 6; CYP2C19 inhib: 4

How did COc1cc(C)c(Cl)cc1S(=O)(=O)n1cnc2ccccc21 do in these assays?
CYP2C9 activ: 0.8; CYP2C19 act: 0.6; Cav32 inh: -0.56; CYP2C9 inhib: 21; CYP2C19 inhib: 42

How did CN1C(=O)NC(c2ccccc2)C2=C1CN(c1ccc3ccccc3c1)C2=O (centres undefined) do in these assays?
CYP2C9 activ: 1; CYP2C19 act: 1.1; Cav32 inh: 0.37; CYP2C9 inhib: 4; CYP2C19 inhib: -6

Results for O=C(c1cn(-c2ccccc2)nc1-c1cccs1)N(CCO)Cc1ccccc1 ?
CYP2C9 activ: 0.3; CYP2C19 act: 0.2; Cav32 inh: -1.1; CYP2C9 inhib: 69*; CYP2C19 inhib: 75*

What do the screens show for `OCCN1CCN(C(c2cccs2)c2ccc3cccnc3c2O)CC1` (centres undefined)?
CYP2C9 activ: 1; CYP2C19 act: 1.1; Cav32 inh: 0.56; CYP2C9 inhib: 0; CYP2C19 inhib: -7

How did COc1cc(-c2nn3c(Cc4ccccc4)nnc3s2)cc(OC)c1OC do in these assays?
CYP2C9 activ: 0.3; CYP2C19 act: 0.5; Cav32 inh: -0.018; CYP2C9 inhib: 70*; CYP2C19 inhib: 53*

How did N=c1n(CCN2CCCCC2)c2ccccc2n1CC(O)c1cccc(Br)c1 (centres undefined) do in these assays?
CYP2C9 activ: 1; CYP2C19 act: 0.9; Cav32 inh: -1.3; CYP2C9 inhib: 2; CYP2C19 inhib: 6

How did Cc1cccc(N(CC(=O)NC2CCCCC2)C(=O)CCC(=O)Nc2ccccn2)c1 do in these assays?
CYP2C9 activ: 0.6; CYP2C19 act: 0.5; Cav32 inh: -4.2*; CYP2C9 inhib: 38; CYP2C19 inhib: 48

How did CN(C)C(=O)Cn1cnc2c(cnn2-c2ccccc2Cl)c1=O do in these assays?
CYP2C9 activ: 1; CYP2C19 act: 0.9; Cav32 inh: 0.26; CYP2C9 inhib: 0; CYP2C19 inhib: 7

How did Cc1oc(-c2ccccc2F)nc1CN1CCC(C(=O)NCCC2=CCCCC2)CC1 do in these assays?
CYP2C9 activ: 2.3*; CYP2C19 act: 1; Cav32 inh: -5.7*; CYP2C9 inhib: -127; CYP2C19 inhib: 5

How did CCOC(=O)c1sc2ncnc(NCC(c3cccs3)N(C)C)c2c1C (centres undefined) do in these assays?
CYP2C9 activ: 0.9; CYP2C19 act: 0.4; Cav32 inh: 0.27; CYP2C9 inhib: 9; CYP2C19 inhib: 58*

What do the screens show for `CC12CCC(C(=O)NCc3ccccc3)(OC1=O)C2(C)C` (centres undefined)?
CYP2C9 activ: 1.2; CYP2C19 act: 1.1; Cav32 inh: 0.77; CYP2C9 inhib: -25; CYP2C19 inhib: -8

How did CCC1=C(OC(=O)N(CC)CC)N2C(=O)OC(=NCC3CC3)[C@]2(Cc2ccccc2)[C@H]2C1=CC[C@H]1C(=O)N(CC)C(=O)[C@H]12 do in these assays?
Cav32 inh: -0.54

Results for COc1ccccc1NC(=O)CN(c1ccc(C)cc1)S(=O)(=O)c1c(C)n[nH]c1C ?
CYP2C9 activ: 0; CYP2C19 act: 0.3; Cav32 inh: -1.4; CYP2C9 inhib: 96*; CYP2C19 inhib: 70*

What do the screens show for `Cc1ccc2[nH]c(=O)c3cc(C(=O)N(CCCOC(C)C)Cc4ccco4)sc3c2c1`?
CYP2C9 activ: 0.4; CYP2C19 act: 0.6; Cav32 inh: -1; CYP2C9 inhib: 58*; CYP2C19 inhib: 37

Results for CC(=O)Nc1sc2c(c1C#N)CCCC2 ?
CYP2C9 activ: 1; CYP2C19 act: 1; Cav32 inh: 0.46; CYP2C9 inhib: 0; CYP2C19 inhib: -3

How did CCOC(=O)c1c(CC(C)C)csc1NC=O do in these assays?
CYP2C9 activ: 0.6; CYP2C19 act: 0.8; CYP2C9 inhib: 36; CYP2C19 inhib: 22

How did Cc1ccc(NC(=O)c2nnn(-c3cc(C)cc(C)c3)c2N)cc1 do in these assays?
CYP2C9 activ: 1.3; CYP2C19 act: 0.8; Cav32 inh: -3.4; CYP2C9 inhib: -28; CYP2C19 inhib: 24

Results for CC12CC3CC(C)(C1)CC(C(=O)NC(=S)N1CCOCC1)(C3)C2 ?
CYP2C9 activ: 1; CYP2C19 act: 0.9; Cav32 inh: -1.5; CYP2C9 inhib: -4; CYP2C19 inhib: 5

What do the screens show for `CSc1nc(NC(C)=O)nc(C)c1Cl`?
CYP2C9 activ: 1; CYP2C19 act: 1; Cav32 inh: 0.45; CYP2C9 inhib: 4; CYP2C19 inhib: -4
